# Assay outcomes as filed in PubChem.
# MITF TRPM1 HTS: MITF TRPM1 promoter activation in melanoma cells; 0.75% of 300,000 active; activation, % at 12.5 µM; SK-MEL-5 TRPM1-promoter luciferase, 24 h; % of positive control, neutral wells = 0; AID 588334;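 active = mean activation of at least 80% with every replicate also reaching 80%; inconclusive = mean reaches 80% but some replicate falls short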;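 also: 0% = neutral control wells and 100% = parthenolide positive control wells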
# Wnt bcat act: activators of Wnt/beta-catenin signaling | Wnt/beta-catenin reporter cell assay, activator, plate reader | activation, % at 9.35 µM | 1.2% of 300,000 active | AID 743398; in the data active = activation above about 30%, passing the limit was not always enough; inconclusive = no clear call, values can overlap the other calls;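 also: 0% = neutral control wells and 100% = positive control wells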
# AHR activator: human AHR activation; activation, % at 5 µM; AHR-responsive luciferase reporter cells, luminescence; P35869; 2.5% of 320,000 active; in the data active = activation above about 47%;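 also: 0% = vehicle wells and 100% = reference agonist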
# GAA850 FXN act: increases GAA850 frataxin promoter reporter activity; HEK293 lucGAA850 FXN promoter luciferase reporter, 24 h; percent of 10 µM SAHA response; activation, % at 6 µM; 0.56% of 360,000 active; AID 540364;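 active = activation above the average of all compounds screened plus 3 SD, cutoff fixed separately per campaign, cut at about 7.5% in these data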;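 also: 0% = DMSO wells and 100% = 10 µM SAHA wells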
# esBAF inh: SWI/SNF esBAF complex inhibition; mouse ES cells, Bmi1-luciferase knock-in reporter, 24 h; 100% = twice the neutral-well signal; 2% of 350,000 active; AID 602393; reporter increase, % at 12.5 µM; in the data active = activation above about 40%; inconclusive = no clear call, values can overlap the other calls;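 also: 0% = median of the plate's neutral control wells and 100% = double that signal; a rise in the Bmi1 reporter signal indicates esBAF inhibition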
# * hit, by the source's call; ? = inconclusive; / = no result shown. Most compounds without a hit are left out; they make up all but 4.2% or so of the library.
SMILES,MITF TRPM1 HTS,Wnt bcat act,AHR activator,GAA850 FXN act,esBAF inh
COc1ccc(CNC(=O)C[C@H]2C[C@H]3c4cc(NC(=O)NC5CCCC5)ccc4O[C@H]3[C@@H](CO)O2)cc1,/,/,/,/,1.1
Nc1c(C(=O)c2cccs2)oc2ccccc12,/,/,49.4*,3.6,54.3*
Cn1c(SCC(=O)c2ccccc2)nnc1-c1ccc(O)cc1,23.0,63.6*,0.7,0.4,24.2
O=C(Nc1cccc([N+](=O)[O-])c1)NC1CCCCCCC1,91.4*,23.8,/,6.0,77.6*
COCCN1Cc2cccc(C(=O)Nc3cc(OC)ccc3OC)c2C1=O,3.6,/,47.8*,2.6,-4.5
O=C(c1ccccc1)c1ncc(C(F)(F)F)cc1Cl,-1.3,-0.2,-1.6,0.2,1.6
O=Cc1sc(Nc2ccccc2)nc1Cl,4.5,5.5,7.3,-0.1,/
O=C(C1CC1)N1CCc2cc(Br)cc(S(=O)(=O)N3CCCCCC3)c21,/,41.5*,1.1,1.8,/
N/C(CC(=O)Nc1ccc(F)c(Cl)c1)=N\OC(=O)c1cccs1,/,-0.9,3.7,-0.4,/
O=C(CSc1nc2ccc(Cl)cc2[nH]1)N1CCN(C(=O)c2ccco2)CC1,4.1,-2.8,24.8,2.7,-6.5
CCN1CCCC1CN(Cc1cc2ccc(C)cc2[nH]c1=O)C(=S)Nc1cccc(OC)c1 (configuration not stated),13.0,-0.4,58.7*,0.8,/
CC(=O)c1cccc(NC(=O)Nc2cccnc2)c1,-1.1,-3.0,65.3*,-8.8,-18.9
CCN(C(=O)c1cnc(NC(C)C)cc1C(F)(F)F)c1ccc(Cl)cc1,-0.6,-2.3,-3.2,-2.8,-4.5
Cc1ccc(NC(=O)c2scc3c2CCCC3)cc1,115.1*,14.6,25.8,4.8,/
Clc1ccc(-c2csc(N3CCc4ccccc4C3)n2)cc1,/,/,52.1*,-1.2,2.7
O=C(Cc1cn2ccsc2n1)OCc1ccccc1,40.7,-2.0,2.1,0.1,13.1
Cc1nc([N+](=O)[O-])cn1CC(O)c1ccc(Cl)cc1 (configuration not stated),/,36.9*,6.5,2.3,/
CO[C@H]1CC[C@@H]2CCN(C)C(=O)C[C@@H](c3ccccc3)CN(C)C(=O)c3cc(C#N)ccc3OC[C@@H]1O2,/,/,/,/,-0.4
O=C(C[C@H]1CC[C@H]2[C@@H](COC[C@H](O)CN2S(=O)(=O)c2ccc(F)cc2)O1)NCc1ccc(Cl)c(Cl)c1,/,/,/,/,-3.3
Oc1cccc(Nc2nc(O)c(/C=C3\C=Nc4ccccc43)s2)c1,47.1,34.6*,22.6,-2.1,58.9*
Cn1c(=O)n(/N=C/c2ccccc2)c2ccccc21,6.8,-0.5,62.0*,1.4,/
O=C(NCc1nc2ncc(Br)cc2[nH]1)c1ccccc1,/,/,78.0*,1.4,22.5
Cc1ccc(S(=O)(=O)N(C)C[C@@H]2Oc3ccc(NS(=O)(=O)c4cccs4)cc3C(=O)N([C@H](C)CO)C[C@@H]2C)cc1,/,/,/,/,-1.4
N#C/C(=C(/O)CCl)c1nc2ccccc2[nH]1,-77.6,-0.3,23.1,4.6,/
Clc1ncccc1-c1nnn(-c2ccccc2)n1,99.0*,34.2*,29.5,4.3,3.6
SMILES,MITF TRPM1 HTS,Wnt bcat act,AHR activator,GAA850 FXN act,esBAF inh
CCOc1ccccc1N=Cc1c(O)c2ccccc2oc1=O,-19.2,0.5,4.6,-2.2,-1.4
COc1cccc(CSc2nc3ccccc3[nH]2)c1,73.7,59.2*,2.4,7.5,54.4*
CCOC(=O)c1oc2cccc(OC(C)=O)c2c1C,78.3,/,0.0,1.9,?
C[C@H](CO)N1C[C@H](C)[C@H](CN(C)S(=O)(=O)c2ccc(Cl)cc2)OCc2ccccc2-c2ccccc2C1=O,/,/,/,/,6.2
COc1cccc(CNC(=O)C[C@H]2C=C[C@@H](NS(=O)(=O)c3ccccc3OC)[C@H](CO)O2)c1,/,/,/,/,-0.2
CCCNC(=O)C[C@@H]1C[C@H]2c3cc(NC(=O)COC)ccc3O[C@H]2[C@@H](CO)O1,/,/,/,/,1.6
COc1ccccc1OCc1ccc(C(=O)NCc2cccnc2)o1,6.7,-5.2,3.0,-0.4,-10.1
CN1CCSc2ccc(C(=O)Nc3cc(F)ccc3F)cc21,96.6*,43.0*,31.2,7.2,12.7
Nc1c(C(=O)Nc2ccc3c(c2)OCCO3)nnn1CCc1ccccc1,12.4,12.1,34.1,-0.3,66.5*
O=C(Nc1ccc(Br)c(C(F)(F)F)c1)c1ccc(C(F)(F)F)cc1,/,10.6,18.1,-3.8,/
Cc1ccc2oc(C(=O)Nc3cc(C)on3)c(C)c2c1,21.1,42.5*,29.6,5.0,36.9
COc1ccc(CN2C(=O)c3cccc4cccc(c34)C2=O)cc1,-2.7,41.4*,2.1,1.1,/
